SMILES strings stand for the structures. About 8,600 (12%) of roughly 69,000 compounds showed an effect of 50% or more. What follows is part of a selection rich in strong results, with near analogues and random picks from the rest.

For this assay, the system named is Plasmodium berghei. The assay can be described thus: Screen against P. berghei liver stage (PbLuc), transformed with Luciferase, at 10uM. The format is functional, HepG2. To be noted: tested at 10 uM.
Take `COc1nccnc1-c1cc(NC2CCCC2)nc2[nH]ccc12`: the INHIBITION is on record as 60%.

With `Cc1ccc(CNC(c2ccccc2)c2nccn2C)cc1` (centres undefined), the INHIBITION was determined as 33.6%.

Regarding `COCc1nc(C(=O)N2CCCC2c2cccc(C)c2)cs1` (centres undefined), the INHIBITION is listed as -23.8%.

Consider `COCCN1CCC2(CC1)CN(C(=O)c1ccccc1)CCO2`, for which the INHIBITION was 39.5%.

`COCC(C)NC(=O)c1cn(C(C)C)cc2c(=O)[nH]nc1-2` (centres undefined): the INHIBITION was determined as 22%. For `COc1ccc(-c2n[nH]c(C)c2CC(=O)NCC2CCOCC2)cc1`, the INHIBITION turned out to be 51.9%. To `CCc1ncc(C(=O)N(C)CCc2nc3cc(OC)ccc3[nH]2)cn1` belongs 59.1%; to `COc1ccccc1CC(=O)N(C)Cc1cc(C)on1`, 10%. To `c1cc(-c2ccc3nc(C4CCN(CC5CC5)CC4)nn3c2)cs1` belongs 23.6%; to `Cn1ncc2c(N3CCS(=O)(=O)CC3)nc(-c3cccnc3)nc21`, 35%. As for `CCn1ccnc1CN1CCN(Cc2cccnc2)CC1C` (centres undefined), the INHIBITION is 33.5%. To `CCCc1noc(CN2CCN(CCO)CC2)n1` belongs 9.015%; to `O=C([C@@H]1COC[C@H]2CN(c3ccncn3)C[C@H]21)N1CCCCO1`, -11.6%; to `Cc1n[nH]c(C2CN(C(=O)c3cc4c(s3)CCCC4)CCO2)n1` (centres undefined), -1.14%.

Take `N#Cc1ccc(N2CC3(CCN(c4nccs4)C3)C2)nc1`: the INHIBITION was 37.9%.

Consider `Cc1ccc(N2CCCC3(COCCN(c4ncccn4)C3)C2)nn1` (centres undefined), for which the INHIBITION is -37.9%. `NC(=O)C1CCCN1Cc1cccc(NC(=O)c2ccc(Cl)cc2F)c1` (centres undefined): the INHIBITION was 44%. `CSc1ncccc1C(=O)N1C[C@@H]2CC[C@H]1CN(c1ncccn1)C2`: the INHIBITION was 15.1%. Regarding `Cc1ccc2c(c1)C1(CC(=O)Nc3[nH]ncc31)C(=O)N2C` (centres undefined), the INHIBITION is listed as 21.5%. As for `CCn1c(CNC(=O)Nc2nc(C)c(C)o2)nc2ccccc21`, the INHIBITION stood at 44.8%. With `COc1ccc(CN2CCc3ncnc(C4CCOC4)c3CC2)cc1` (centres undefined), the INHIBITION was 24.6%.

Turning to `O=C(Nc1ccc(Br)cc1F)c1ccc(N2CCCCC2)nn1`, the INHIBITION was 10.8%. To `O=C(O)CCc1cccc(C2CCCN2Cc2cccc(Cl)c2)n1` (centres undefined) belongs 19.6%; to `CCn1cc(Cl)c(C(=O)Nc2ccc3c(c2)C(C)(C)C(=O)N3C)n1`, 20.9%; to `CCc1cccc(N2CCC(NC(=O)c3ccncc3)CC2)c1`, 23.5%. As for `c1cnc(N2CCOCC3(CCCN(c4nncs4)C3)C2)cn1` (centres undefined), the figure is 72%. `Cc1ccccc1C(=O)NC(C)CN1CCOC1=O` (centres undefined): the INHIBITION is given as 39.3%.

For `CCN(CC)C(CNC(=O)c1ccc(-n2cncn2)cc1)c1ccsc1` (centres undefined), the INHIBITION worked out at -2.46%. For `Cc1ccsc1CN(CCN(C)C)C(=O)c1cc2ccccc2[nH]1`, the INHIBITION stood at 71%. Take `Cc1ccn(-c2ccccc2NCc2ccccn2)n1`: the INHIBITION is on record as 2.37%. As for `Cc1nc(NCC2CC2)nc2c1COCC21CCN(C(=O)C(C)(C)C)C1` (centres undefined), the figure is 49.7%. As for `O=C(O)[C@@H]1CN(C2CCOCC2)C[C@H]1C1CC1`, the figure is 25.1%; as for `CCc1nc(CN(C)C2CCN(CC(=O)N3CCOCC3)C2)no1` (centres undefined), 22.3%; as for `O=C(CCC1CCCC1)NCCn1nc(C2CCNC2)c2nccnc21` (centres undefined), 67.1%. As for `Cc1ccc(NCc2ccccc2C#N)cc1-n1cnnn1`, the INHIBITION is on record as 10.6%. For `Fc1ccc(CN2CC[C@H]3O[C@@H](COCc4cccnc4)CC[C@H]32)cc1`, the INHIBITION amounted to 39.2%.

In the case of `CN(C)CCOCc1ncn2c1CN(c1ncc(F)cn1)CCC2`, the INHIBITION was determined as 23.3%. Take `CC1=N[C@@]2(CC[C@@H]3CN(CC(=O)N(C)C)C[C@@H]32)C(=O)N1CC(C)C`: the INHIBITION is -6.32%.

As to `CCS(=O)(=O)N1CCC2(CC1)CN(CC1CCOC1)c1ccccc12` (centres undefined), the INHIBITION is 73.8%. For `CCOc1ncnc2c1CCN(C(=O)c1cnccn1)CC2`, the INHIBITION is -103%.

Turning to `CCN(CC)C(=O)c1ccn(COc2ccc(F)cc2)n1`, the INHIBITION was 1.04%.

Consider `Cc1cc(F)ccc1CNCc1cccc(C(=O)N2CCCC2)c1`, for which the INHIBITION was 7.67%. Turning to `CCCC(=O)NCc1cc(Br)c(OC)c(OC)c1`, the INHIBITION was -26.1%. `CC(C)n1cnnc1CN(C)C(=O)CCn1cnc2ccccc2c1=O`: the INHIBITION amounted to -17.6%. Regarding `Nc1ncccc1C(=O)NCc1cccc(Cl)c1`, the INHIBITION is 69.8%.

On to `COc1ccc(OC)c(C(O)CN2CCN(C3CCCC3)CC2)c1` (centres undefined), for which the INHIBITION is -113%. As for `O=c1c2cn[nH]c2nc(SCCN2CCCC2)n1-c1ccccc1`, the INHIBITION stood at 17.7%.

`Cn1ccnc1C1CCN(S(=O)(=O)c2ccc3oc(=O)[nH]c3c2)CC1`: the INHIBITION is listed as 59.7%. On to `CN1CC2(CCN(Cc3cccnc3)CC2)c2cccc(F)c21`, for which the INHIBITION is recorded as -16.9%. As for `CNC(=O)Cc1ccccc1NC(=O)C1CCCC1`, the figure is 42.6%; as for `Cc1cccc(CN2CCCC3(CCC(=O)N3CCN(C)C)CC2)n1` (centres undefined), -6.05%; as for `Cc1noc(C(C)C)c1C(=O)NCc1cccnc1`, 34.7%.

Regarding `CNC(=O)CN1CC[C@H]2CN(C(=O)c3ccoc3)C[C@H]2C1`, the INHIBITION is reported as 15.4%. For the molecule `O=C(C1CCOC1)N1C[C@H]2CN(Cc3cccc(F)c3)C(=O)[C@H]2C1` (some centres undefined), the INHIBITION is recorded as 34.9%.
